Experimental data reported in the supplement of paper PMC6555819.

Key:
Test in all cases: PBM binding z-score (relative to random genomic background probes); higher = stronger binding; sequences stand for … in GC…GCGATTGACAGCGTAGAATGAAGG
[1] = system: RARb homodimer (NR concentration 270 nM)
Summary of the method: (§1)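 Antibodies against each partner of ligand-free nuclear receptor dimers (one per run) detected binding on custom Agilent 4×180K protein-binding microarrays after 1 h incubation. The double-stranded probes had 34-nt variable regions carrying direct-repeat seeds, single-nucleotide variants, half-site ablations and random human genomic background sequences. Binding z-scores, from regression-normalized fluorescence, use the random background probes as reference.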

[2] = system: RARg:RXRa (NR concentration 270 nM, RXRa partner concentration 90 nM)
Summary of the method: as §1

[3] = system: RARg homodimer (NR concentration 270 nM)
Summary of the method: as §1

[4] = system: RXRa DBDmut IVT, anti-RXR (DBD mutation: RXRa K156A/R161A, NR concentration 90 nM)
Summary of the method: as §1

[5] = system: RXRa homodimer (NR concentration 180 nM)
Summary of the method: as §1

[6] = system: THRa:RXRa (NR concentration 90 nM, RXRa partner concentration 90 nM)
Summary of the method: as §1

[7] = system: THRa homodimer (NR concentration 90 nM)
Summary of the method: as §1

[8] = system: VDR homodimer (NR concentration 270 nM)
Summary of the method: as §1

Sequence	PBM binding z-score [1]	PBM binding z-score [2]	PBM binding z-score [3]	PBM binding z-score [4]	PBM binding z-score [5]	PBM binding z-score [6]	PBM binding z-score [7]	PBM binding z-score [8]
GCTTGTAGATCAAGGTTAAGAACGACTAAGCTAA	0.388	0.414	0.334	0.11	0.789	1.25	-0.079	0.0114
CGTCAAAGTTCAACTAAGGTAAAGTAAAGCACGC	3.97	6.03	6.89	3.88	5.08	5.01	1.49	3.59
AATACAGGGTCATCGTAGGCCCGAGTACGCACAG	3.43	5.52	5.24	3.34	6.9	3.72	1.41	3.29
TCATATAGGTAAAAGGTGAAACTCGGTGTGGTAA	2.15	2.48	1.17	1.9	3.81	2.16	0.677	0.686
ACAGACAGGTGAGTGAAGGTAACGCAGCTGGACG	0.215	0.259	0.522	-0.546	0.362	1.83	-0.423	-0.319
ATATGTAGGTTAAGGGTCATTCACGTTGGTTCGC	3.78	4.72	3.42	2.33	6.15	3.36	1.12	4.09
GGTCGGAGGACAAGGTCAGAGCTTTGTCCGTAGA	3.33	3.31	4.24	0.467	2.46	3.12	1.85	0.993
TCGAGTAGGCTAGTCGGGGCATTCAGCCAACATA	-0.562	-0.554	-0.738	-0.313	-0.347	-0.266	-0.771	-0.582
ACTATTAGTTGACTAAGGGCAACCGATACGACGC	1.55	0.953	1.33	0.698	0.794	1.72	0.967	0.874
CGTCCAAGGTCAGCAGTTCAGTGAAAGCGACGTG	4.62	5.66	6.02	2.93	4.16	3.78	2.45	2.41
GCTAGATGGTCAGTAAAAGGTCACACACCGGTCG	5.31	5.52	4.87	0.182	5.18	3.69	1.89	1.57
ACTAGCAGGCCAAGGGTCACTCGAGATTAGTCCG	3.75	3.93	4.02	0.801	4.28	2.45	0.0934	1.06
TCCTATAGGTAAAAGGTGAAAGTCGGTGTGGTAA	1.55	1.83	0.492	1.1	2.64	1.56	0.0134	-0.175
CGAACGAGGGCATGAGTTGATATCAAATGCCGAT	0.794	1.37	1.81	2.39	0.883	1.14	-0.157	2.28
AGTCAAAGTTCAGGACCAGGTAACGTAAAGCACG	3	4.41	4.51	2.84	2.91	3.14	0.673	1.72
AAATGTAGGTTACATCCGGGTCATTCAGGCTATG	2.82	3.7	2	1.3	3.08	3.67	2.22	3.16
CCAGACAGGTGAAAGGTAACTCAGTCTGGTACGC	0.781	1.39	0.817	0.137	2.13	0.824	-0.156	-0.251

Sequence	PBM binding z-score [1]	PBM binding z-score [2]	PBM binding z-score [3]	PBM binding z-score [4]	PBM binding z-score [5]	PBM binding z-score [6]	PBM binding z-score [7]	PBM binding z-score [8]
AGAATGAGGTTAAGATCAGGGCAACAGAATACAT	2.23	3.86	1.76	1.17	2.78	3.57	1.44	0.984
GTACCAAGGTGAATAGGTCGTTCATGAGTAGGCG	1.96	2.67	1.47	0.154	1.99	1.78	0.565	0.67
GATGCTAGGTCAACTGATGGTCAGCTAAAGCTCG	3.45	5.12	5.33	1.06	2.84	2.98	0.992	-0.0193
TAGCCTAGGTCATGAGCCAGTATACCACGCGAAC	2.5	4.1	3.99	0.516	3.37	2.97	1.01	0.409
CGTCCAAGGTCAAAGGTCCGTGAAGAGATGACGG	3.99	6.31	6.35	3.54	6.84	3.99	2.24	2.87
TCTTGTAGATCAACCAGGTTAAGAAAGCCTGAGT	0.615	0.0614	-0.146	0.718	0.38	0.777	0.123	0.207
ACTCAGAGGACAAAGGTCAGAGCTACGCCAGTGA	4.56	6.51	5.89	1.84	6.06	3.44	0.705	1.43
CCGCCTGGGGCATAAGGTTACCATAAGCCAGCCC	1.94	1.82	1.11	-0.905	1.07	1.99	1.33	-0.126
AGAATGAGGTTAGTAAGATCAGGGAATTGCGGTC	0.918	0.607	0.689	0.175	0.741	1.33	0.245	0.435
GCTGCTAGGTCAGGTCGGTCAGCTAACGGGTACG	3.44	3.03	4.28	0.46	1.23	2.48	0.932	0.733
AGACCAAGGTGATCGTGAGGTCGTTGATACTAAC	1.51	1.99	0.635	0.408	1.37	3.4	2.04	2.56
TCTTGTAGATCAAAGGTTAAAAAAGCCGAAGCCT	1.22	1.79	0.557	0.941	3.35	1.44	-0.334	0.177
ACCGAAAGGTCGACGAGGTGAGTATACACCGTTT	3.18	4.28	4.13	1.58	4.27	3.61	0.645	1.01
TAGCCTAGGTCAGATTGGGCCAGTATACGCTATA	2.06	2.79	3.72	-0.225	1.25	3.56	-0.0542	-0.257
GCATATAGGTAATACAAAGTGAAAGTCCGATTGT	-0.658	0.129	0.264	0.278	0.0953	0.0465	-0.756	-0.321
ATCTCTAGGCAAGACTCAGTTCAGTGAAGAACGC	0.298	-0.279	0.0763	0.109	-0.365	0.205	0.122	1.01
AGAAGGAGGGCAATGAGTTGATAGCACGGGTGGC	1.51	0.896	1.46	0.955	0.646	0.385	0.339	2.51
